In PubChem BioAssay (NCI):
Compounds without any hit were thinned out: in the full panel of roughly 83,000, 20% have a hit.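 Single-concentration screen, 48 h exposure, 96-well plates. Endpoint: percent growth. Below 10 = active.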 A number with no mark means an inactive call. Active and inactive are the calls of the source.

Assays:
Test in all cases: NCI-60 one-dose screen, 48 h (100 = growth as untreated, 0 = no growth, -100 = all killed)
Details in all cases: 10 µM unless noted
SK-MEL-2 melanoma = tested on: SK-MEL-2 melanoma
EKVX NSCLC = tested on: EKVX NSCLC
SN12C renal = tested on: SN12C renal
UO-31 renal = tested on: UO-31 renal
TK-10 renal = tested on: TK-10 renal
ACHN renal = tested on: ACHN renal
A498 renal = tested on: A498 renal
CCRF-CEM leukemia = tested on: CCRF-CEM leukemia
MOLT-4 leukemia = tested on: MOLT-4 leukemia
SR leukemia = tested on: SR leukemia
OVCAR-8 ovarian = tested on: OVCAR-8 ovarian
OVCAR-4 ovarian = tested on: OVCAR-4 ovarian
SK-OV-3 ovarian = tested on: SK-OV-3 ovarian
IGROV1 ovarian = tested on: IGROV1 ovarian
OVCAR-3 ovarian = tested on: OVCAR-3 ovarian
HS 578T breast = tested on: HS 578T breast
NCI/ADR-RES ovarian = tested on: NCI/ADR-RES ovarian
RPMI-8226 leukemia = tested on: RPMI-8226 leukemia
OVCAR-5 ovarian = tested on: OVCAR-5 ovarian
CAKI-1 renal = tested on: CAKI-1 renal

Structure (SMILES)	growth (SK-MEL-2 melanoma)	growth (EKVX NSCLC)	growth (SN12C renal)	growth (UO-31 renal)	growth (TK-10 renal)	growth (ACHN renal)	growth (A498 renal)	growth (CCRF-CEM leukemia)	growth (MOLT-4 leukemia)	growth (SR leukemia)	growth (OVCAR-8 ovarian)	growth (OVCAR-4 ovarian)	growth (SK-OV-3 ovarian)	growth (IGROV1 ovarian)	growth (OVCAR-3 ovarian)	growth (HS 578T breast)	growth (NCI/ADR-RES ovarian)	growth (RPMI-8226 leukemia)	growth (OVCAR-5 ovarian)	growth (CAKI-1 renal)
CN(C)c1ccc(N=Nc2ccccn2)c(O)c1	27.1%	17%	11.3%	-8.47% (active)	38.9%	6.69% (active)	48.2%	2.26% (active)	2.31% (active)	3.79% (active)	16%	28.3%	19.5%	14.9%	33.2%	60.9%	12.4%			
COc1ccc(SC2c3ccc(C)cc3Oc3nc(N)c(C#N)c(N)c32)cc1 (centres undefined)	-59.8% (active)	-10.8% (active)	-94.3% (active)	-95.9% (active)	-97.9% (active)	-98.1% (active)	28.7%	-33.5% (active)	-24.7% (active)		-89.1% (active)	-93.5% (active)	44.9%	-82.8% (active)	-93.7% (active)	3.13% (active)	1.24% (active)	-34.2% (active)	5.64% (active)	
O=C(N(c1ccccc1)c1ccccc1)n1ccc2nc(Cl)nc(Cl)c21	58.6%	63.3%	53.8%	57.1%		65.2%	81%	16%	37.1%	54.4%	63.2%	63.3%	49.7%	68.5%	30%	42.2%	35.8%	16.1%	64.2%	53.4%
Clc1ccc2c(NCCCCNc3nc(N4CCOCC4)nc4ccccc34)ccnc2c1	103%	45.2%	-8.57% (active)	-89.7% (active)	-63.1% (active)	-67.5% (active)		-21.7% (active)	17.6%	-18.9% (active)	9.88% (active)	-13.1% (active)	64.5%	44.9%	-71.2% (active)	91.8%	55.6%	-32.2% (active)	64.8%	
COc1cc2c(cc1OC)C(Sc1ccc(SC)cc1)c1c(nc(N)c(C#N)c1N)O2 (centres undefined)	-63.7% (active)	-45.6% (active)	-88% (active)	-99.7% (active)	-95.7% (active)	-86.4% (active)	-6.98% (active)	-32.7% (active)	-26.3% (active)		-90.6% (active)	-94.8% (active)	-85.1% (active)	-68.9% (active)	-88.7% (active)	4.87% (active)	-23.2% (active)	-37.9% (active)	-63.1% (active)	
N#Cc1nnn(-c2ccc(S(N)(=O)=O)cc2)c1NCC(=O)c1ccccc1	97.8%	90.9%	97.1%	78.9%	107%	99.5%	101%	83.6%	89.9%		91.6%	89.8%	91.9%	99.5%	106%	98.3%	105%	87.5%	108%	
CCCCC(=O)OCC1OC(n2cnc3c(=S)nc[nH]c32)C(OC(=O)CCCC)C1OC(=O)CCCC (centres undefined)	46.2%	31.3%	27.4%	35%	14.9%	17.2%	24.8%	28.4%	15.3%	24.5%	-23.2% (active)	29.8%	19.3%		22%	38.1%	19.6%		32.3%	
Clc1ccc2c(NCCCNc3nc(-n4ccnc4)nc4ccccc34)ccnc2c1	103%	70.3%	84.4%	78.8%	102%	97.7%	78.2%	75.2%	68%		86.2%	75%	94.5%	79.1%	90.2%	84.6%	101%	69.3%	96.3%	
O=C(/C=C/c1cccc([N+](=O)[O-])c1)c1ccc(O)c(CN2CCN(c3cc4c(cc3F)c(=O)c(C(=O)O)cn4C3CC3)CC2)c1	88.3%	52.8%	32.5%	-29.7% (active)		8.06% (active)	97.2%	0.194% (active)	2.37% (active)		27.4%	37.4%	72.9%	28.8%	7.92% (active)	51.9%	10.7%	-25.6% (active)	12.4%	42.3%
Cc1cc(N2CCSCC2)nc(NC2CCCC(Nc3ccnc4cc(Cl)ccc34)C2)n1 (centres undefined)	-81% (active)	24.1%	-29% (active)	-94% (active)		-61.9% (active)		-20.5% (active)	-9.85% (active)	-54% (active)	-20.9% (active)	16.8%	34.8%	-16.1% (active)	-38.4% (active)	-34.2% (active)	1.15% (active)	-52.6% (active)	29.7%	
COc1ccc(-c2cc(Nc3ccnc(N4CCOCC4)n3)on2)cc1	42%	50.9%	47.2%	51.9%		44.9%		17.2%	21.2%	31.1%	37.2%	62.1%	43.2%	43.1%	-17.6% (active)	18.7%	10.8%	25.2%	46.6%	51.8%
Cc1cc(C)nc(SC2=C(Nc3ccc(C)c(Cl)c3)C(=O)N(Cc3ccccc3)C2=O)n1	85.3% [30 µM]	52.7% [30 µM]	66.9% [30 µM]	16.7% [30 µM]		81% [30 µM]		35.3% [30 µM]	7.47% [30 µM] (active)	25.4% [30 µM]	45.3% [30 µM]	58.2% [30 µM]	99% [30 µM]	45.1% [30 µM]		72.1% [30 µM]	62.8% [30 µM]	7.62% [30 µM] (active)	103% [30 µM]	54.3% [30 µM]
CC(C)C1=C[C@@]23CC[C@@H]4[C@](C)(CCC[C@@]4(C)C(=O)N4CCCNCC4)[C@H]2C[C@@H]1[C@H]1C(=O)CCC(=O)[C@H]13	103%	95.2%	102%	79.2%		92.1%	97%	101%	96.5%		96.6%	98.8%	107%	99.2%	115%	106%	94.9%	100%	97.9%	81.1%
COc1ccc2c(c1)O/C(=C\c1cccc(OCC(=O)Nc3nc4c(s3)CCCC4)c1)C2=O	82.5%	90.2%	53.8%		115%	97.4%	88.8%	-67.9% (active)	25.3%		-23.4% (active)	62.4%	90.9%		41.5%	84%	-9.46% (active)	49.6%	103%	-100% (active)
C=CC(=O)Nc1cccc(-c2nc(SC)nc(NCCc3ccc(OC)c(OC)c3)c2C#N)c1	65.7%	43.8%	47.6%	45.1%		35.7%	18.5%	26.3%	2.39% (active)		30.7%	19.4%	89.3%	65.7%	53.6%	71.1%	23.7%	9.33% (active)	91.7%	52.8%
COc1ccc(-c2cc(NC(=O)Nc3ccc4ncsc4c3)no2)cc1	112%	95.9%	96.3%	106%		99.6%	100%	106%	96.1%		102%	96.2%	118%	107%	114%	93.3%	106%	92.6%	98.6%	91%
